ssDAF-12 act: activates DAF-12 receptor from parasite S. stercoralis. HEK293 ssDAF-12/GRIP1 lit1-tk-luc reporter, luminescence; % of 3 µM dafachronic acid response. activation, % at 6.8 µM. hit rate 1% among 370,000. AID 652126;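 active = activation above the mean over all tested compounds plus 3 SD, cut at about 0.9% in these data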;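 note: 0% = DMSO-only wells and 100% = 3 µM delta7-dafachronic acid wells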
hgDAF-12 ag: hgDAF-12 agonism, primary luciferase screen; HEK293 GAL4-hgDAF12 UAS-luciferase reporter, agonist luminescence; normalized to butyrate control; activation, % at 6.8 µM; hit rate 1.8% among 370,000;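 active = activation above a cutoff set at the mean of all screened compounds plus 3 SD, cut at about 10% in these data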;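 note: 0% = DMSO wells and 100% = sodium butyrate wells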
AHR activator: activators of human aryl hydrocarbon receptor | AHR-responsive luciferase reporter cells, luminescence | activation, % at 5 µM | hit rate 2.5% among 320,000 | P35869 | AID 2796; in the data active = activation above about 47%;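 note: 0% = vehicle wells and 100% = reference agonist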
hcDAF12 agonist: activates DAF-12 receptor from parasite H. contortus; activation, % at 6.8 µM; AID 652067; HEK293 hcDAF-12 lit1-tk-luc reporter, luminescence; 0% DMSO, 100% Δ7-dafachronic acid; hit rate 1.4% among 370,000;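 active = activation above the mean of all tested compounds plus 3 SD, cut at about 5.5% in these data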;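 note: 100% = response to 3 µM Δ7-dafachronic acid high control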
DAX1 inh-1: inhibitors of DAX1 repression of SF-1 activated StAR promoter; HEK293T StAR-luciferase reporter, SF-1/DAX-1 repression relief; inhibition, % at 6.8 µM; hit rate 1.1% among 370,000;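 active = inhibition above the mean over all tested compounds plus 3 SD, cut at about 3.6% in these data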;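 note: 0% = DAX-1 cells with DMSO and 100% = cells lacking DAX-1 with DMSO; higher inhibition means more luminescence from relief of DAX-1 repression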
DAX1 inh-2: NR0B1 (DAX1) inhibition; P51843; HEK293 Gal4-DAX1 luciferase reporter, luminescence; inhibition, % at 6.75 µM; hit rate 0.99% among 340,000; AID 504766;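 active = inhibition above the mean over all tested compounds plus 3 SD, cut at about 4.2% in these data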;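 note: 0% = DAX1-transfected cells with DMSO and 100% = empty-vector control cells with DMSO; inhibition shows as a rise in luminescence from relieved DAX1 repression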
AHR act cf: human AHR activation, confirmation. AID 2845. shares compounds with AHR activator. activation, % at 9 µM. human cells, AHR-responsive luciferase reporter, luminescence. hit rate 87% among 2,300; in the data active = activation above about 49%;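 note: HepG2 hepatoma cells carrying a DRE-driven firefly luciferase reporter; 0% = vehicle wells and 100% = reference agonist wells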
PXR counter: activates human PXR in AHR activator counter-screen | shares compounds with AHR activator | cell-based PXR reporter, luciferase luminescence | activation, % at 11.6 µM | hit rate 88% among 2,300 | AID 434939; in the data active = activation above about 11%;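 note: human hepatoma DPX-2 cells expressing full-length human PXR; 0% = DMSO and 100% = reference agonist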
Target sequence (O75469 whole entry, looked up): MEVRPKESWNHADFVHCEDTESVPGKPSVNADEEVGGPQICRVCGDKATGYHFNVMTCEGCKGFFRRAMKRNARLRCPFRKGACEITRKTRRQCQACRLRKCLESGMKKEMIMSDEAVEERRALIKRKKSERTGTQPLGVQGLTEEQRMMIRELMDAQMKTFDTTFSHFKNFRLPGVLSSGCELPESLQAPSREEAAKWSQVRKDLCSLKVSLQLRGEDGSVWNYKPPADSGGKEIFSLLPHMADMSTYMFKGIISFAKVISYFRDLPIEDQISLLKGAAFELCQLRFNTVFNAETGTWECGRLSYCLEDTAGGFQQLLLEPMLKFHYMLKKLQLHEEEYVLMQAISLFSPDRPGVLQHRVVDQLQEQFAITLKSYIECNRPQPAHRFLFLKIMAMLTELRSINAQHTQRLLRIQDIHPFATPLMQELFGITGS
* hit, by the source's call; x = no result shown. Most compounds without a hit are left out; they make up all but 5.7% or so of the library.

SMILES	ssDAF-12 act	hgDAF-12 ag	AHR activator	hcDAF12 agonist	DAX1 inh-1	DAX1 inh-2	AHR act cf	PXR counter
COc1ccc(NC(=O)CSc2nc3ccccc3c(=O)n2CCCO)cn1	-1	-2	1	-3	0	0	x	x
Cc1onc(-c2ccccc2Cl)c1C(=O)NCc1nc(-c2ccc(C(F)(F)F)cc2)no1	-1	-2	3	-3	-1	-4	x	x
c1ccc(C2=Nc3c(ccc4ccccc34)C(c3ccncc3)=NN2)cc1	0	0	80*	2	1	0	110*	46*
Cc1cc(N/N=C\c2ccccc2)nc(-c2ccccc2O)n1	0	2	82*	0	0	-2	108*	15*
O=Cc1cc(-c2ccccc2)[nH]c1-c1ccccc1	-1	3	7	0	0	0	x	x
O=C(CCc1ccccc1)Nc1ccc2c(c1)C(=O)OC2	x	x	3	x	x	-1	x	x
NCCSc1c(-c2ccccc2)[nH]c2ccccc12	-1	0	12	2	0	1	x	x
C[C@H]1[C@@H](OC(=O)NCc2ccco2)CC[C@@]23CCCN2C(=O)CCC[C@@H]13	-1	4	x	0	x	x	x	x
CC(C)(C)OC(=O)N1CCC[C@H]1C(=O)NCc1ccc(F)cc1F	0	-2	x	1	1	x	x	x
O=C(C[n+]1cc2ccccc2c2ccccc21)c1ccccc1	1	6	87*	5	-1	2	93*	55*
CC1CCCN(C(=O)c2cc3c(-c4ccc(Cl)cc4)nn(C)c3s2)C1 (stereo unspecified)	-1	4	82*	2	1	0	80*	23*
CC1CCc2sc(C(=O)N=Nc3c(O)[nH]c4ccccc34)cc2C1 (stereo unspecified)	x	x	84*	x	x	x	103*	8
COc1ccccc1C(=O)NC(=S)/C=C1/N(C)c2ccccc2C1(C)C	-2	-4	81*	-3	-2	0	33	100*
CCCc1nn(C)c(C(=O)Nc2ccc(Cl)cc2)c1Cl	-1	4	88*	-2	1	0	126*	24*
COc1ccc(C(=O)n2c(N)nc3ccccc32)cc1OC	0	10	27	1	1	4	x	x
COc1ccc(OC)c2sc(NC(=O)CCS(=O)(=O)c3ccccc3)nc12	-1	-2	115*	0	0	0	63*	24*
CON/C=C(\C=Nc1ccc(Cl)cc1)c1ncc(C(F)(F)F)cc1Cl	-1	3	112*	3	1	0	93*	14*
CCOc1cccc2sc(N(CCCN(C)C)C(=O)c3ccc(S(=O)(=O)N(CC)Cc4ccccc4)cc3)nc12	-1	1	0	1	-2	3	x	x
COc1cccc(Cn2nnc(C(=O)Nc3cc(C)ccc3OC)c2N)c1	x	x	128*	x	x	2	34	26*
Clc1ccc(NCc2cccnc2)cc1	-1	0	24	-2	0	1	x	x
Cc1n[nH]c(=S)n1/N=C/c1ccc(OCc2ccc(Cl)cc2Cl)cc1	0	4	5	2	0	4	x	x
CC/C(=N\NC(=S)Nc1cccc(C)c1)c1ccccc1	0	3	87*	1	1	-2	55*	24*
Cc1cn([C@H]2C[C@H](O)[C@@H](/C=C/C(=O)NCCc3ccc(S(N)(=O)=O)cc3)O2)c(=O)[nH]c1=O	-1	-1	x	-2	0	x	x	x
Cc1ccsc1C1CC(=O)Nc2ccccc2S1 (stereo unspecified)	-1	0	88*	1	0	-2	112*	39*
